In PubChem BioAssay (NCATS) one finds Potency data, which are given here for 30 compounds.

In experiment [1] the target is Cytochrome P450 2D6 (Homo sapiens) (UniProt P10635). Put plainly: Cytochrome P450 family 2 subfamily D member 6 (CYP2D6) small molecule antagonists: luciferase biochemical (cell-free) qHTS assay (AID 1645840; active = well fitted curve in the direction sought with a large enough effect in the repeat runs; an effect the other way counts as inactive or inconclusive; also: nearly all actives have a fitted effect of over 55% in size). In short, it runs like this:
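P450-Glo CYP2D6 system: proluciferin substrate converted by enzyme to luciferin, read by luminescence proportional to activity. Enzyme-substrate mix with compound 10 min at room temperature, then NADPH regeneration 1 h before detection reagent.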
Background: qHTS replaces the single test concentration by a dilution series.

The target in experiment [2] is Cytochrome P450 2C9 (Homo sapiens) (UniProt P11712). Put plainly: Cytochrome P450 family 2 subfamily C member 9 (CYP2C9) small molecule antagonists: luciferase biochemical (cell-free) qHTS assay (AID 1645842; active = well fitted curve in the direction sought with a large enough effect in the repeat runs; an effect the other way counts as inactive or inconclusive; also: nearly all actives have a fitted effect of over 55% in size). The gist of the method:
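P450-Glo CYP2C9 system: proluciferin substrate with enzyme in mix containing 0.4% BSA, 10 min at room temperature, then NADPH regeneration solution added and incubated 1 h at 37C. Detection reagent stopped reaction; luminescence read after 20 min as RLU.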

Experiment [3] in a line: Primary qHTS for inhibitors of nuclear receptor binding SET domain protein 2 (NSD2) in an isogenic RCH-ACV NSD2 p.E1099K mutant (9B) (AID 1645876). Also: nearly all actives have a fitted effect of over 70% in size.
Experiment [4] is described as follows: Primary qHTS for inhibitors of nuclear receptor binding SET domain protein 2 (NSD2) in an RCH-ACV wild type WT cells (2C) (AID 1645877). Also: nearly all actives have a fitted effect of over 70% in size.
The target of experiment [5] is N-terminal Xaa-Pro-Lys N-methyltransferase 1 (Homo sapiens) (UniProt Q9BV86). Put plainly: Confirmatory qHTS for Inhibitors of N-terminal methyltransferase 1 (NTMT1): MTaseGlo Assay (AID 1645874). Also: nearly all actives have a fitted effect of over 65% in size. The gist of the method:
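Room-temperature NTMT1 reaction, 30 min, with 100 uM SAM and 1 uM SPKRIA substrate; enzyme 125 nM. Read-out: MTase-Glo luminescence, normalized to no-enzyme and DMSO controls.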

SMILES strings stand for the structures. Values joined by “and” are separate entries in the source; they are usually repeats but may differ in a detail not shown here. Identical values can stand only once. Results filed as inconclusive are left out. Active and inactive are the calls of the source. Unless noted, calls follow the shape of the dose curve; as a rule, active = well fitted curve in the direction sought with a large enough effect; inconclusive = small, poorly fitted or top-dose-only effect, or another doubt; inactive = no such curve, though single readings can be large; an effect the other way counts as inactive or inconclusive. Where a SMILES comes first, the peptide text is derived from it. Bridges are numbered along the chain shown (N, C = ends). [ ]: non-standard residue; d: D form. The star is where a group is joined. X1 = CCC(C)C(N)C1=NC(C(=O)*)CS1; dOrn = NCCC[C@@H](N)C(=O)O
Potency is read from the fitted curve at half-maximal effect.

Chain of Cytochrome P450 2C9 (Homo sapiens) (P11712 whole entry, looked up): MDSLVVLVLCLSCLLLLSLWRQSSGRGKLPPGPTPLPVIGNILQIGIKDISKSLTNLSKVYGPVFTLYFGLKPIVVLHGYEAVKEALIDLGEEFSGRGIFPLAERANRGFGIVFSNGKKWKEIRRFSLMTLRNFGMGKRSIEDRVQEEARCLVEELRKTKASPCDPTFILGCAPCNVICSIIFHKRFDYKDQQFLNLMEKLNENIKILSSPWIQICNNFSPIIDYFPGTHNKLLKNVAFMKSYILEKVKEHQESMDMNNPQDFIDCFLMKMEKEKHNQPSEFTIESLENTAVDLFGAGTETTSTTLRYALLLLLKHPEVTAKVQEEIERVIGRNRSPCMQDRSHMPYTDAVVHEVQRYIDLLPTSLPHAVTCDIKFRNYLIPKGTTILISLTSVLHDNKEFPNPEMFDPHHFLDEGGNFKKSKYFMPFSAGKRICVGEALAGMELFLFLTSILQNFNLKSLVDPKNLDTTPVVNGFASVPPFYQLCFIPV
Chain of Cytochrome P450 2D6 (Homo sapiens) (P10635 whole entry, looked up): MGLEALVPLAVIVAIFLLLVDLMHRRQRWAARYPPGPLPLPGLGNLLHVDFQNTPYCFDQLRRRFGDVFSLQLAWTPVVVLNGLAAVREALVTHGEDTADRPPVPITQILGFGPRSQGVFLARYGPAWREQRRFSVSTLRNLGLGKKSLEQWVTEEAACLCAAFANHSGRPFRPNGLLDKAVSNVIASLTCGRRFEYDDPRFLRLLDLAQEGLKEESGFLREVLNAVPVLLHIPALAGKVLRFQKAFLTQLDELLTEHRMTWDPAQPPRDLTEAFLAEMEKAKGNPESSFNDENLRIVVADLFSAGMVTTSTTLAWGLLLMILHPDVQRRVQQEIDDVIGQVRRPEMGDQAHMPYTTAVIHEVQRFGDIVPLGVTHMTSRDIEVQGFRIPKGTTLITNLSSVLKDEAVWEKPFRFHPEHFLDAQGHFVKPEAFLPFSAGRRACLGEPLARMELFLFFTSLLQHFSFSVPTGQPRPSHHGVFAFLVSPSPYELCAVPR
Chain of N-terminal Xaa-Pro-Lys N-methyltransferase 1 (Homo sapiens) (Q9BV86 whole entry, looked up): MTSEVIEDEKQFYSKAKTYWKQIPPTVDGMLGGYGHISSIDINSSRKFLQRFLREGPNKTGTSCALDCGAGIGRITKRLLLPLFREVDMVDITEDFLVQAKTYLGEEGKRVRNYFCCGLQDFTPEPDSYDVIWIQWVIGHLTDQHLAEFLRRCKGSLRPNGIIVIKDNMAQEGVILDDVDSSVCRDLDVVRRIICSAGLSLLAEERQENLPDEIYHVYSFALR

With `N[C@@H](CC(=O)N1CCn2c(nnc2C(F)(F)F)C1)Cc1[nH]nc2c(F)c(F)ccc12`, the Potency entry in experiment [1], in experiment [2], in experiment [3] and in experiment [4] was “inactive” in each case.
In the case of `Cc1onc(-c2ccccc2)c1C(=O)N[C@@H]1C(=O)N2[C@@H]1SC(C)(C)[C@@H]2C(=O)O`, the Potency entry in experiment [1], in experiment [2], in experiment [3] and in experiment [4] was “inactive” throughout.
In the case of `CCC(=O)NS(=O)(=O)c1ccc(-c2c(-c3ccccc3)noc2C)cc1`, the Potency entry in experiment [1], in experiment [3] and in experiment [4] was “inactive” in each case. Besides, in experiment [2], the Potency was 6.74 µM (active).
Consider `NC(Cc1c[nH]c2ccccc12)C(=O)NC(CCC(=O)O)C(=O)O` (stereo not given), for which the Potency result in experiment [1], in experiment [2], in experiment [3] and in experiment [4] was “inactive” throughout.
Turning to `CCC(C)C(N)C1=NC(C(=O)N[C@@H](CC(C)C)C(=O)N[C@H](CCC(=O)O)C(=O)N[C@H](C(=O)N[C@H]2CCCCNC(=O)[C@H](CC(N)=O)NC(=O)[C@@H](CC(=O)O)NC(=O)[C@H](Cc3cnc[nH]3)NC(=O)[C@@H](Cc3ccccc3)NC(=O)[C@H]([C@@H](C)CC)NC(=O)[C@@H](CCCN)NC2=O)[C@@H](C)CC)CS1` (stereo not given in full) (X1-L[dE]IK[dOrn]I[dF]H[dD]N; lactam 4-C), the Potency entry in experiment [1], in experiment [3] and in experiment [4] was “inactive” in each case. In addition, the Potency in experiment [5] was 2.94 µM (active).
Turning to `C=Cc1cc(O)cc2nc(-c3ccc(O)c(F)c3)oc12`, the Potency in experiment [1] is 21.3 µM (active); in experiment [5], 44.7 µM (active).
Turning to `CC(C)N(C[C@H]1O[C@@H](n2cnc3c(N)ncnc32)[C@H](O)[C@@H]1O)C1CC(CCc2nc3ccc(C(C)(C)C)cc3[nH]2)C1` (stereo not given in full), in experiment [1], the Potency is 16.9 µM (active). Further, the Potency result in experiment [2], in experiment [3] and in experiment [4] was “inactive” in each case.
As to `CCC(CC)n1ccc2c(C(=O)NCc3c(C)cc(C)[nH]c3=O)cc(C#N)cc21`, the Potency result in experiment [1], in experiment [3] and in experiment [4] was “inactive” in each case. The Potency in experiment [2] is 4.77 µM (active).
In the case of `Cc1cn2c(N)c(Cl)cc(C(=O)NCC3CCN(CC(C)C)CC3)c2n1`, the Potency in experiment [1] was 4.77 µM (active). Also, in experiment [3], the Potency result was “inactive”.
Regarding `CNC(=O)Nc1ccc(OC)c(NC(=O)NC(=O)c2cc(F)c(F)cc2Cl)c1`, the Potency result in experiment [1], in experiment [2], in experiment [3] and in experiment [4] was “inactive” throughout.
On to `Clc1ccc(CN[C@H]2CCN(c3ncc(Br)cn3)C2)c(Cl)c1`, for which the results for the Potency in experiment [1] and in experiment [2] were 0.674 µM (active) and 8.49 µM (active), respectively. In experiment [4], the Potency entry was “inactive”.
As to `Cc1ccc2c(c1)C=Cc1cc(C)ccc1C2c1cn(Cc2ccc(C(=O)Nc3nn[nH]n3)o2)c(=O)[nH]c1=S`, the Potency result in experiment [1], in experiment [3] and in experiment [4] was “inactive” each time.
Consider `COc1ccc(C[C@H](N)C(=O)N[C@H]2[C@@H](O)[C@H](n3cnc4c(N(C)C)ncnc43)O[C@@H]2CO)cc1`, for which, in experiment [1], the Potency result is “inactive”. Also, the Potency is 409 nM (active) in experiment [3] and 258 nM (active) in experiment [4].
Turning to `FC(F)(F)c1cc(C(F)(F)F)c2ccc3nc(-c4nnco4)cn3c2n1`, the Potency entry in experiment [1], in experiment [2], in experiment [3] and in experiment [4] was “inactive” in each case.
On to `C[C@H](CCC(=O)O)[C@H]1CC[C@H]2[C@@H]3[C@H](O)C[C@@H]4C[C@H](O)CC[C@]4(C)[C@H]3CC[C@]12C`, for which the Potency entry in experiment [1], in experiment [3] and in experiment [4] was “inactive” throughout.
As to `O=C(Nc1cccnn1)N1CCC(=Cc2cccc(Oc3ccc(C(F)(F)F)cn3)c2)CC1`, the Potency in experiment [1] was 10.7 µM (active); in experiment [3] it was 11500 nM (active); in experiment [4], 10300 nM (active). Further, in experiment [2], the Potency result is “inactive”.
As to `CNC(=O)c1ccc2cc([C@@]3(O)CCn4cncc43)ccc2c1`, the Potency in experiment [1] is 12 µM (active). Besides, the Potency result in experiment [3] and in experiment [4] was “inactive” each time.
`CNC(=O)COC(=O)NCCC1CCN(c2cccc(C)n2)CC1`: the Potency result in experiment [1], in experiment [2], in experiment [3] and in experiment [4] was “inactive” in each case.
As for `O=C1N(CC2CCCCN2)CCN1c1ccccc1` (stereo not given), the Potency in experiment [1] is 15.1 µM (active). For the same compound, the Potency entry in experiment [2], in experiment [3] and in experiment [4] was “inactive” in each case.
For the compound `CCOC(=O)N1CCC(NCCNC(=O)c2ccccc2C)CC1`, the Potency in experiment [1] was 10.7 µM (active). For the same compound, the Potency result in experiment [2], in experiment [3] and in experiment [4] was “inactive” throughout.
Turning to `COCC(=O)N1CCc2cc(-c3csc(NC(=O)c4cc(OC)cc(OC)c4)n3)ccc21`, the Potency entry in experiment [1], in experiment [3] and in experiment [4] was “inactive” each time.
As for `CCOC(=O)Nc1nc2ccccc2[nH]1`, the Potency in experiment [1] is 3.79 µM (active). The Potency result in experiment [3] is “inactive”.
As for `OC[C@H]1O[C@@H](n2cnc3c2NC=NC[C@H]3O)C[C@@H]1O`, the Potency entry in experiment [1], in experiment [2], in experiment [3] and in experiment [4] was “inactive” each time.
`COc1ccc2cc(OCC3(C(=O)O)CN(C(=O)c4ccc(F)cc4)C3)ccc2c1`: the Potency entry in experiment [1], in experiment [3] and in experiment [4] was “inactive” in each case. Moreover, in experiment [2], the Potency is 16.9 µM (active).
For the compound `C[C@]12C=CC(=O)C=C1CC[C@@H]1[C@@H]2[C@@H](O)C[C@@]2(C)[C@H]1CC[C@]2(O)C(=O)COC(=O)CCC(=O)O`, the Potency entry in experiment [1] and in experiment [2] was “inactive” throughout. Also, the Potency in experiment [4] is 258 nM (active).
For the compound `Cc1c(-c2ccnn2C)cc(C(=O)NCc2ccc(S(C)(=O)=O)cn2)c(=O)n1-c1cccc(C(F)(F)F)c1`, the Potency entry in experiment [1], in experiment [3] and in experiment [4] was “inactive” throughout.
On to `NCc1c[nH]c(=S)n1C1CCc2c(F)cc(F)cc2C1` (stereo not given), for which the Potency in experiment [1] is 3.79 µM (active). The Potency result in experiment [3] and in experiment [4] was “inactive” in each case.
As for `O=C(COc1ccc(Cl)cc1)NC1CCC(NC(=O)COc2ccc(Cl)cc2)CC1` (stereo not given), the Potency entry in experiment [1], in experiment [2], in experiment [3] and in experiment [4] was “inactive” in each case.
For the compound `C[C@H]1CN(C[C@H](Cc2ccccc2)C(=O)NCC(=O)O)CC[C@@]1(C)c1cccc(O)c1`, the Potency result in experiment [1], in experiment [2], in experiment [3] and in experiment [4] was “inactive” in each case.
For the compound `Cc1ccc(C(=O)Nc2ccc(Oc3cc4cnn(C)c4cc3-c3cn[nH]c3)c(F)c2)c(=O)n1-c1ccc(F)cc1`, the Potency result in experiment [1] was “inactive”. Also, the Potency was 2.68 µM (active) in experiment [2]; 2.9 µM (active) and 5.9 µM (active) in experiment [3]; 2.9 µM (active) and 3.72 µM (active) in experiment [4].
